GSTO1 inh: inhibitors of recombinant GSTO1, primary screen, counter-screen for RBBP9 inhibitor project, biochemical, fluorescence polarization; Glutathione S-transferase omega-1 (Homo sapiens), P78417; activity-based probe fluorescence polarization; inhibition, % at 5.96 µM; 1.1% of 300,000 active; AID 1974, 2009;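 active = inhibition above the campaign mean inhibition plus 3 SD, cut at about 35% in these data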
Target sequence (P78417 whole entry, looked up): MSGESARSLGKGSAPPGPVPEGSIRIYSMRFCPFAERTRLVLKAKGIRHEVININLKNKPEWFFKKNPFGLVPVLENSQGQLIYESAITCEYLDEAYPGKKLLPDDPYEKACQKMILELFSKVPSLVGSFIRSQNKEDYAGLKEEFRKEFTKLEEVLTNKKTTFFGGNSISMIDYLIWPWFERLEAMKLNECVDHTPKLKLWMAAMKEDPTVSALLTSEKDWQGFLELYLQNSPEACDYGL
LYPLA2 counter: LYPLA2 inhibitors, primary screen, counter-screen for PME1 inhibitor project, biochemical, fluorescence polarization, FP-Rh probe ABPP; Acyl-protein thioesterase 2 (Homo sapiens), O95372; recombinant LYPLA2; inhibition, % at 5.9 µM; 0.38% of 320,000 active; AID 2177, 2009;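 active = inhibition above the screen-wide mean plus 3 SD, limit set per campaign, cut at about 26% in these data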
Target sequence (O95372 whole entry, looked up): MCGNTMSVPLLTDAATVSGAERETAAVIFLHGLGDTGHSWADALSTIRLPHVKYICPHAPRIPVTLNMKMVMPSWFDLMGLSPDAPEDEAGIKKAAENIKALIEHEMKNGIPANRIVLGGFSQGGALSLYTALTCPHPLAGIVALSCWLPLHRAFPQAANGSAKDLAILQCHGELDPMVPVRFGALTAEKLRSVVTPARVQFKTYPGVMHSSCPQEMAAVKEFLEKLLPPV
PME-1 inh: PME-1 inhibitors via competitive probe labeling, primary screen, biochemical, fluorescence polarization, FP-Rh probe, HTS. Protein phosphatase methylesterase 1 (Homo sapiens), Q9Y570. recombinant PME-1. inhibition, % at 5.9 µM. 0.53% of 320,000 active. AID 2130, 2009;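 active = inhibition above the campaign mean of all compounds plus 3 SD, cut at about 26% in these data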;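 note: competitive labeling of PME-1 active site by serine hydrolase directed probe; inhibitors block probe labeling so polarization falls and inhibition rises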
LYPLA1 counter: LYPLA1 inhibitors, primary screen, counter-screen for PME1 inhibitor project, biochemical, fluorescence polarization, FP-Rh probe ABPP; AID 2174, 2009; 0.16% of 320,000 active; recombinant LYPLA1; Acyl-protein thioesterase 1 (Homo sapiens), O75608; inhibition, % at 5.9 µM;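 active = inhibition above the mean of all tested compounds plus 3 SD, set per campaign, cut at about 14% in these data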;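 note: inhibitors block serine hydrolase probe labeling of LYPLA1 so polarization falls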
Fam108B counter: mouse Fam108B serine hydrolase inhibitors, primary screen, counter-screen for RBBP9 inhibitor project, biochemical, fluorescence polarization; recombinant Fam108B, FP-Rh probe fluorescence polarization; inhibition, % at 9.51 µM; 0.33% of 300,000 active; AID 1947, 2009;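 active = inhibition above the screen mean inhibition plus 3 SD, computed separately per campaign, cut at about 18% in these data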;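 note: inhibitors lower polarization as less probe binds the enzyme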
PREPL inh: PREPL enzyme inhibitors, primary screen, biochemical, fluorescence polarization | 0.68% of 320,000 active | Prolyl endopeptidase-like (Homo sapiens), Q4J6C6 | AID 2751, 2010 | inhibition, % at 5.96 µM | recombinant PREPL, fluorescence polarization activity-based probe; in the data active = inhibition above about 43%
Fam108b confirm: mouse Fam108b serine hydrolase inhibitors, confirmation, counter-screen for RBBP9 inhibitor project, biochemical, fluorescence polarization, triplicate. 44% of 930 active. inhibition, % at 9.51 µM. shares compounds with Fam108B counter. recombinant Fam108b, FP-Rh probe fluorescence polarization;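 active = inhibition above a limit from the primary screen, the mean over all compounds plus 3 SD, cut at about 19% in these data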;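 note: inhibitors free the probe so polarization falls as inhibition rises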
Fam108b ABPP HTS: inhibition of mouse Fam108b by HTS hits, late-stage follow-up, biochemical, gel-based ABPP, soluble recombinant form | inhibition, % at 20 µM | 44% of 260 active | fluorophosphonate probe | shares compounds with Fam108B counter; in the data active = inhibition above about 40%
Each line names hits and unclear results; the compound was inactive in the other large screens (follow-up assays come after a bar, where shown). Shown are actives, neighbours in structure and some others; about 2% of the full set was active somewhere.

O=[N+]([O-])c1ccc(O)c(/C=N/NC(=S)Nc2ccc(Cl)cc2Cl)c1	Fam108B counter 43 | Fam108b confirm 48
Cc1nn(CC(=O)Nc2ccc(Cl)cc2Cl)c(=O)c2ccccc12	none
N=C1/C(=C\c2ccc(OC(=O)c3ccco3)cc2)C(=O)N=C2SC(N3CCCCC3)=NN12	none
CC1=CC(C#N)(C#N)C(C#N)(C#N)C(c2ccccc2)N1 (centres undefined)	LYPLA2 counter 44, PME-1 inh 50, LYPLA1 counter 42, Fam108B counter 43 | Fam108b confirm inactive
CSC1=NSC2=NC(=O)/C(=C\c3coc4ccccc4c3=O)C(=N)N12	Fam108B counter 31 | Fam108b confirm 54 | Fam108b ABPP HTS inactive
CC(C)(C)c1ccc(S(=O)(=O)Nc2noc3ccccc23)cc1	none
CN(C)c1ccc(NC(=O)CSc2nc(N)c(C(=O)Nc3ccc(N(C)C)cc3)s2)cc1	Fam108B counter 19 | Fam108b confirm inactive
COc1ccc2oc(=O)c(-c3csc(Nc4cccc(O)c4)n3)cc2c1	PME-1 inh 47, Fam108B counter 34 | Fam108b confirm 39 | Fam108b ABPP HTS 100
CC(=O)Nc1nonc1NC(C)=O	none
CN(CC(=O)Nc1ccccc1C(=O)NC1CC1)Cc1ccc(N(C)C)cc1	none (no result: GSTO1 inh, Fam108B counter)
CC(C)(C)c1nc2scc(-c3ccc(Br)cc3)c2c(=O)o1	Fam108B counter 27 | Fam108b confirm 29
N#C/C(=C\c1ccc(-c2ccc([N+](=O)[O-])cc2)o1)C(=O)Nc1nc(-c2cccs2)cs1	none
CCOC(=O)C1=C(C)N=c2s/c(=C\c3ccc(OCC(=O)O)cc3)c(=O)n2C1c1ccccc1OC (centres undefined)	none
COc1cccc(/C=N/Nc2ncnc3scc(-c4ccccc4)c23)c1O	Fam108B counter 23 | Fam108b confirm inactive
O=[N+]([O-])c1ccc(N/N=C/c2ccccc2O)cc1	PME-1 inh 45, Fam108B counter 47 | Fam108b confirm 30
N#CC1=C(c2ccccc2)/C(=C/c2ccccc2)OC1=O	Fam108B counter 19 | Fam108b confirm 23
COc1cccc(N2CCN(S(=O)(=O)c3ccc4nc(-c5ccccc5)[nH]c4c3)CC2)c1	Fam108B counter 21 | Fam108b confirm inactive
CC(C)N(Cc1ccccc1)C(=O)CN1C(=O)NC(Cc2ccccc2)(c2ccccc2)C1=O (centres undefined)	none
Cc1ccc(SCc2[nH]nc3c2C(C(C)C)C(C#N)=C(N)O3)cc1 (centres undefined)	none
COc1ccc(N(Cc2ccccc2)S(=O)(=O)c2cc(C(=O)O)ccc2Cl)cc1	none
CC(=O)Nc1ccc(NC(=O)CCC(=O)OCC(=O)c2cccc([N+](=O)[O-])c2)cc1	none
COc1ccc(S(=O)(=O)NNC(=O)Cc2csc(C)n2)cc1[N+](=O)[O-]	none
Nc1nn2c(-c3ccccc3)cc(=O)[nH]c2c1N=Nc1ccc(O)cc1	Fam108B counter 21 | Fam108b confirm inactive
CCOC(=O)N(C)S(=O)(=O)c1ccccc1[N+](=O)[O-]	none
O=C1c2ccccc2C(=O)N1OS(=O)(=O)c1ccccc1	Fam108B counter 29 | Fam108b confirm inactive
Cc1cc(NN=Cc2c(O)ccc3ccccc23)nc(-c2ccccc2O)n1	none (no result: GSTO1 inh, LYPLA2 counter, PME-1 inh, LYPLA1 counter, Fam108B counter, PREPL inh) | Fam108b ABPP HTS 95
O=C(Nc1ccc(S(=O)(=O)N2CCOCC2)cc1)c1c(F)cccc1F	none
Cc1nc2scc(-c3ccc(Cl)cc3)c2c(=O)o1	Fam108B counter 46 | Fam108b confirm 79 | Fam108b ABPP HTS 80
COc1cccc(C(=O)/C=C/Nc2ccc(S(=O)(=O)Nc3cccc(C(C)=O)c3)cc2)c1	Fam108B counter 22 | Fam108b confirm inactive
COc1ccc(-c2csc3nc(-c4ccccc4F)oc(=O)c23)cc1	Fam108B counter 50 | Fam108b confirm 36 | Fam108b ABPP HTS 60
O=C(NCc1ccccc1)c1ccccc1NC(=O)C1CCCCC1	none
CCOc1ccc(/C=N/NC(=O)c2cc3c(OC)cccc3[nH]2)cc1	none
O=C1C=C(c2ccc(F)nc2)C[C@@H](c2ccc3c(c2)OCO3)C1	none (no result: GSTO1 inh, Fam108B counter)
Cc1ccsc1C(=O)N1CCCC(N(C)Cc2ccccc2)C1 (centres undefined)	none
Cc1cccc(C)c1NC(=O)Cn1c(CN2CCCCC2)nc2ccccc2c1=O	Fam108B counter 21 | Fam108b confirm inactive
C/C(=N\NC(=O)c1ccc(-c2ccccc2)cc1)C1C(=O)c2ccccc2C1=O	Fam108B counter 27 | Fam108b confirm 25
COC1=CC(=O)C(O)=C(CCCCCCCC=CCCCCCCCC2=C(O)C(=O)C=C(OC)C2=O)C1=O	none (no result: GSTO1 inh, LYPLA2 counter, PME-1 inh, LYPLA1 counter, Fam108B counter, PREPL inh) | Fam108b ABPP HTS inactive
Cc1[nH]c2ccccc2c1/C=N/NC(=O)c1cccc(S(=O)(=O)Nc2cccc(C(F)(F)F)c2)c1	Fam108B counter 40 | Fam108b confirm 32
N#C/C(=C\c1ccccc1)C(=O)NNS(=O)(=O)c1ccc(Br)cc1	none (no result: GSTO1 inh, LYPLA2 counter, PME-1 inh, LYPLA1 counter, Fam108B counter)
Cc1ccc(Nc2ccc(C(N)=O)cc2[N+](=O)[O-])cc1C	none
Cc1cccc2c(N=O)c(O)[nH]c12	PME-1 inh 53, Fam108B counter 27 | Fam108b confirm 24
COc1ccc(OC)c(CCNC(=O)c2ccc3c(=O)[nH]c4c(C(=O)NC(C)C)sc(=S)n4c3c2)c1	none
CCOC(=O)C1=C(C)N=c2s/c(=C\c3ccc(O)c([N+](=O)[O-])c3)c(=O)n2C1c1ccccc1OC (centres undefined)	Fam108B counter 28 | Fam108b confirm 45
CCCCNC(=O)c1sc(=S)n2c1[nH]c(=O)c1ccccc12	Fam108B counter 27 | Fam108b confirm 32 | Fam108b ABPP HTS inactive
COc1ccc(C2C3=C(CCCC3=O)NC3=C2C(=O)c2ccccc23)cc1 (centres undefined)	Fam108B counter 20 | Fam108b confirm 26
On1onc2c3cc(-c4ccccc4)nc3ccc21	PME-1 inh 45, Fam108B counter 27 | Fam108b confirm 21
Cc1nc(-c2ccc(S(=O)(=O)Oc3ccc(Cl)cc3Cl)s2)cs1	none

Assay outcomes: PubChem BioAssay, The Scripps Research Institute Molecular Screening Center
